# Inconclusive results are not listed. Entries that show only a call come without a potency. A number with no mark means an inactive call. Activity calls are given as the source filed them. The call rests on the fitted dose curve; in most records, active means well fitted inhibition curve with a large enough effect; inconclusive means small, poorly fitted or top-dose-only effect; inactive means flat fitted curve, though single readings scatter.
# Legend:
# [1] = qHTS profiling for inhibitors of Plasmodium falciparum proliferation (AID 504749); further: nearly all actives have a fitted effect of over 60% in size; settings: P. falciparum in erythrocytes, SYBR Green DNA, 72 h
# How it was run: (§1)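 SYBR Green fluorescence (ex 485 nm, em 535 nm) reports parasite DNA after 72 h compound exposure of infected red cells at 0.3% parasitemia, 2.5% hematocrit; signal normalized to 0.29 uM artemisinin and vehicle wells.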
# 3D7 = experiment: as above; settings: P. falciparum in erythrocytes, SYBR Green DNA, 72 h; series mostly up to 28.7 µM
# How it was run: as §1
# 7G8 = experiment: as above; settings: P. falciparum in erythrocytes, SYBR Green DNA, 72 h; series mostly up to 28.7 µM
# How it was run: as §1
# AA1029 = experiment: as above; settings: P. falciparum in erythrocytes, SYBR Green DNA, 72 h; series mostly up to 28.7 µM
# How it was run: as §1
# AS120 = experiment: as above; settings: P. falciparum in erythrocytes, SYBR Green DNA, 72 h; series mostly up to 28.7 µM
# How it was run: as §1
# ATS189 = experiment: as above; settings: P. falciparum in erythrocytes, SYBR Green DNA, 72 h; series mostly up to 28.7 µM
# How it was run: as §1
# ATS95 = experiment: as above; settings: P. falciparum in erythrocytes, SYBR Green DNA, 72 h; series mostly up to 28.7 µM
# How it was run: as §1
# C2A = experiment: as above; settings: P. falciparum in erythrocytes, SYBR Green DNA, 72 h; series mostly up to 28.7 µM
# How it was run: as §1
# CP185 = experiment: as above; settings: P. falciparum in erythrocytes, SYBR Green DNA, 72 h; series mostly up to 28.7 µM
# How it was run: as §1
# CP191 = experiment: as above; settings: P. falciparum in erythrocytes, SYBR Green DNA, 72 h; series mostly up to 28.7 µM
# How it was run: as §1
# CP192 = experiment: as above; settings: P. falciparum in erythrocytes, SYBR Green DNA, 72 h; series mostly up to 28.7 µM
# How it was run: as §1
# CP194 = experiment: as above; settings: P. falciparum in erythrocytes, SYBR Green DNA, 72 h; series mostly up to 28.7 µM
# How it was run: as §1
# CP201 = experiment: as above; settings: P. falciparum in erythrocytes, SYBR Green DNA, 72 h; series mostly up to 28.7 µM
# How it was run: as §1
# CP211 = experiment: as above; settings: P. falciparum in erythrocytes, SYBR Green DNA, 72 h; series mostly up to 28.7 µM
# How it was run: as §1
# CP215 = experiment: as above; settings: P. falciparum in erythrocytes, SYBR Green DNA, 72 h; series mostly up to 28.7 µM
# How it was run: as §1
# CP217 = experiment: as above; settings: P. falciparum in erythrocytes, SYBR Green DNA, 72 h; series mostly up to 28.7 µM
# How it was run: as §1
# CP237 = experiment: as above; settings: P. falciparum in erythrocytes, SYBR Green DNA, 72 h; series mostly up to 28.7 µM
# How it was run: as §1
# CP238 = experiment: as above; settings: P. falciparum in erythrocytes, SYBR Green DNA, 72 h; series mostly up to 28.7 µM
# How it was run: as §1
# CP203 = experiment: as above; settings: P. falciparum in erythrocytes, SYBR Green DNA, 72 h; series mostly up to 28.7 µM
# How it was run: as §1
# [2] = at 28.7 µM (top of the series), parasite line A
# [3] = at 28.7 µM (top of the series), parasite line B
# Potency means the concentration at half of the fitted maximal effect.
smiles,measurement,setting,value
O=C(O)Cc1ccc(-c2ccccc2)cc1,"activity, negative = inhibition","[1]; at 12.8 µM (top of the series), parasite line A",2.72%
same,"activity, negative = inhibition","[1]; at 12.8 µM (top of the series), parasite line B",-2.57%
same,Potency,3D7,inactive
same,Potency,7G8,inactive
same,Potency,AA1029,inactive
same,Potency,AS120,inactive
same,Potency,ATS189,inactive
same,Potency,ATS95,inactive
same,Potency,C2A,inactive
same,Potency,CP185,inactive
same,Potency,CP191,inactive
same,Potency,CP192,inactive
same,Potency,CP194,inactive
same,Potency,CP201,inactive
same,Potency,CP211,inactive
same,Potency,CP215,inactive
same,Potency,CP217,inactive
same,Potency,CP237,inactive
same,Potency,CP238,inactive
Nc1c(CC(=O)O)cccc1C(=O)c1ccc(Br)cc1,"activity, negative = inhibition",[1]; [2],12.5%
same,"activity, negative = inhibition",[1]; [3],11.2%
same,Potency,3D7,inactive
same,Potency,7G8,inactive
same,Potency,AA1029,inactive
same,Potency,AS120,inactive
same,Potency,ATS189,inactive
same,Potency,ATS95,inactive
same,Potency,C2A,inactive
same,Potency,CP185,inactive
same,Potency,CP191,inactive
same,Potency,CP192,inactive
same,Potency,CP194,inactive
same,Potency,CP201,inactive
same,Potency,CP203,inactive
same,Potency,CP211,inactive
same,Potency,CP215,inactive
same,Potency,CP217,inactive
same,Potency,CP237,inactive
same,Potency,CP238,inactive
CCC1C(=O)OCC1Cc1cncn1C (stereo unspecified),"activity, negative = inhibition",[1]; [2],-3.99%
same,"activity, negative = inhibition",[1]; [3],-7.08%
same,Potency,3D7,inactive
same,Potency,7G8,inactive
same,Potency,AA1029,inactive
same,Potency,AS120,inactive
same,Potency,ATS189,inactive
same,Potency,ATS95,inactive
same,Potency,C2A,inactive
same,Potency,CP185,inactive
same,Potency,CP191,inactive
same,Potency,CP192,inactive
same,Potency,CP194,inactive
same,Potency,CP201,inactive
same,Potency,CP211,inactive
same,Potency,CP215,inactive
same,Potency,CP217,inactive
same,Potency,CP237,inactive
same,Potency,CP238,inactive
CC1(C)C[C@@H]1C(=O)N/C(=C\CCCCSC[C@H](N)C(=O)O)C(=O)O,"activity, negative = inhibition",[1]; [2],10.1%
same,"activity, negative = inhibition",[1]; [3],-12.7%
same,Potency,3D7,inactive
same,Potency,7G8,inactive
same,Potency,AA1029,inactive
same,Potency,AS120,inactive
same,Potency,ATS189,inactive
same,Potency,ATS95,inactive
same,Potency,C2A,inactive
same,Potency,CP185,inactive
same,Potency,CP191,inactive
same,Potency,CP192,inactive
same,Potency,CP194,inactive
same,Potency,CP201,inactive
same,Potency,CP203,inactive
same,Potency,CP211,inactive
same,Potency,CP215,inactive
same,Potency,CP217,inactive
same,Potency,CP237,inactive
same,Potency,CP238,inactive
C=CC(N)CCC(=O)O (stereo unspecified),"activity, negative = inhibition",[1]; [2],0.626%
same,"activity, negative = inhibition",[1]; [3],10.5%
same,Potency,3D7,inactive
same,Potency,7G8,inactive
same,Potency,AA1029,inactive
same,Potency,AS120,inactive
same,Potency,ATS189,inactive
same,Potency,ATS95,inactive
same,Potency,C2A,inactive
same,Potency,CP185,inactive
same,Potency,CP191,inactive
same,Potency,CP192,inactive
same,Potency,CP194,inactive
same,Potency,CP201,inactive
same,Potency,CP211,inactive
same,Potency,CP215,inactive
same,Potency,CP217,inactive
same,Potency,CP237,inactive
same,Potency,CP238,inactive
COc1ccc(-c2cc(=S)ss2)cc1,"activity, negative = inhibition",[1]; [2],-10.3%
same,"activity, negative = inhibition",[1]; [3],-12.9%
same,Potency,3D7,inactive
same,Potency,7G8,12.6 µM (active)
same,Potency,AA1029,inactive
same,Potency,AS120,inactive
same,Potency,ATS189,inactive
same,Potency,ATS95,inactive
same,Potency,C2A,inactive
same,Potency,CP185,inactive
same,Potency,CP191,inactive
same,Potency,CP192,inactive
same,Potency,CP194,inactive
same,Potency,CP201,inactive
same,Potency,CP211,inactive
same,Potency,CP215,inactive
same,Potency,CP217,inactive
same,Potency,CP237,inactive
same,Potency,CP238,inactive

# Reference: PubChem BioAssay (NCATS)
